Rows were chosen to be rich in hits. Some 7.3% of all compounds tested hit in one or more screens of this group.
FLuc counter: firefly luciferase modulation, counter-screen for miR-21 project; Potency, µM (doses to about 57.5 µM), for the others: at the highest dose activity change, negative = inhibition, hits mostly inhibitors; AID 588342; P08659; 6.9% of 360,000 active; purified FLuc, Km substrates, luminescence inhibition;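 also: plate controls were vehicle for no effect and reference inhibitor for full effect; nearly all actives have a fitted effect of over 55% in size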
Target sequence (P08659 whole entry, looked up): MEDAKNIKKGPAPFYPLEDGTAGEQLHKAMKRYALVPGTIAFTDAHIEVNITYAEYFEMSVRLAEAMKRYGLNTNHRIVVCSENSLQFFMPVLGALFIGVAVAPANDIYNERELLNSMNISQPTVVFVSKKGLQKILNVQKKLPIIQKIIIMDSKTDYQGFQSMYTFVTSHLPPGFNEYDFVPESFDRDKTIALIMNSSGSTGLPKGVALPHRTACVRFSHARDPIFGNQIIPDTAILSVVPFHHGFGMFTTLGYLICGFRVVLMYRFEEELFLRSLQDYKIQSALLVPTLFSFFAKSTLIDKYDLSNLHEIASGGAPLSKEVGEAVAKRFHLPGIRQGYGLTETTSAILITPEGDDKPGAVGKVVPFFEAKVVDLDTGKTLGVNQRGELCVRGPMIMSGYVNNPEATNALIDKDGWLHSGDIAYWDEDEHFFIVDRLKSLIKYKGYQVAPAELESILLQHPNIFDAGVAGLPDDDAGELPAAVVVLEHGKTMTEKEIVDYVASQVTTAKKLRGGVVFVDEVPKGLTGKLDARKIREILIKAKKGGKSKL
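Biochemical qHTS of compounds, final roughly 60 µM downward over six points, against 10 nM purified firefly luciferase using Km concentrations of substrates (10 uM D-luciferin, 10 uM ATP) in Tris acetate pH 7.5 buffer; luminescence output.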
SMN2 splice up: SMN2 splice variant enhancement; HEK293 SMN2-luciferase splicing reporter, luminescence, 30-36 h; Potency, µM (doses to about 46.1 µM), inactives show at the highest dose activity change, positive = activation, usual class: activators; 2.8% of 210,000 active; AID 1458; also: % of control where 0% means no effect; nearly all actives have a fitted effect of over 55% in size
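HEK293 cells carry an SMN2 minigene-luciferase reporter in which exon 7 inclusion puts luciferase in frame. Cells were seeded at 2000 cells/well, attached for 10-12 hours, then exposed to compounds for 30-36 hours at 37C before ONE-Glo luminescence.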
ELG1 genotox: induces genotoxicity in HEK293T cells with luciferase-tagged ELG1; Potency, µM (highest dose often 46 µM), inactives show at the highest dose activity change, positive = activation, hits mostly activators; 1.3% of 330,000 active; HEK293T ELG1-luciferase reporter, luminescence, 16 h; also: % of control where 0% means no effect; nearly all actives have a fitted effect of over 60% in size
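Genotoxicity was scored as increased ELG1-luciferase reporter signal, measured by ONE-Glo luminescence (30 min, room temperature). Compound or vehicle exposure of the HEK293T reporter cells lasted 16 hr at 37°C.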
NPC1 promoter act: activates the NPC1 promoter; Huh7 NPC1 promoter luciferase reporter, 24 h; Potency, µM (titrated, usually from 9.22 µM), for the others: at the top dose activation, most hits filed as activators; 2.4% of 320,000 active; also: % of control where 0% means no effect; nearly all actives have a fitted effect of over 60% in size
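Luminescence from an NPC1 promoter-driven luciferase reporter in stably transfected Huh7 cells was measured after 24 h compound treatment at 37 °C, followed by 10 min ambient incubation with luciferase detection reagent.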
Rab9 prom act: Rab9 promoter activation. Huh7 Rab9 promoter-luciferase reporter, luminescence, 24 h. 2.8% of 320,000 active. Potency, µM (top dose mostly 9.22 µM), for inactives: at the highest dose activation, negative = inhibition, usual class: activators; also: % of control where 0% means no effect; nearly all actives have a fitted effect of over 60% in size
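Cell-based reporter: Huh7 stable for Rab9 promoter-driven luciferase, plated in reduced-serum medium with 10% FBS at 1500 cells/well, compound-treated 24 h at 37 °C, luminescence read after 10 min reagent.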
p53 reactivation: restores transcriptional activity of mutant p53 | H1299 p53-A138V BP100-luciferase reporter, luminescence, 24 h | Potency, µM (top dose mostly 92.2 µM), for inactives: at the highest dose activity change, positive = activation, actives largely listed as activators | 0.063% of 320,000 active; also: % of control where 0% means no effect; nearly all actives have a fitted effect of over 45% in size
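H1299 (p53-null), stable ts p53-A138V + BP100-Luc; 1000 cells/well, Opti-MEM/10% FBS; cpd 4 pt, 1:5; 24 h, 37 deg C, 5% CO2; detection reagent 10 min RT; luminescence.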
* hit, by the source's call; ? = inconclusive; / = no result shown; [ ] = another dose, or the depositor's remark. Calls follow the shape of the dose curve; as a rule, active = well fitted curve in the direction sought with a large enough effect; inconclusive = small, poorly fitted or top-dose-only effect, or another doubt; inactive = no such curve, though single readings can be large; an effect the other way counts as inactive or inconclusive. Potency is read from the fitted curve at half-maximal effect.

SMILES	FLuc counter	SMN2 splice up	ELG1 genotox	NPC1 promoter act	Rab9 prom act	p53 reactivation
O=C(O)c1cccc(OCc2ccccc2Cl)c1	9.53µM*	/	3.8%	?	?	0.4%
CC(C)(C)C(=O)Nc1nnc(SCc2cccc(F)c2)s1	19µM*	?	15.2%	?	2µM*	?
COc1cccc(OCc2cc(C(=O)NC3CCOCC3)no2)c1	23.9µM*	/	?	?	?	?
O=C(Nc1cccc(NC(=O)c2cccnc2)c1)c1cccnc1	-9.4%	-15.6%	-12.8%	3.1%	1.9%	-15.7%
O=C(Nc1ccc(-c2noc(CCc3ccccc3)n2)cc1)c1ccco1	4.26µM*	2.82µM*	?	1.26µM*	1.12µM*	?
O=C(Nc1ccc(NC(=O)c2ccco2)nc1)c1cccc(F)c1	5.36µM*	/	?	0.891µM*	3.16µM*	?
COc1cc(CNc2ccc(N3CCOCC3)cc2)cc(Br)c1OC	-8.5%	-10.4%	-5.0%	-6.0%	2.2%	2.2%
CSc1nsc(SCC(=O)Nc2ccc(NC(C)=O)cc2)n1	-10.4%	/	3.3%	1.8%	-4.5%	2.7%
Cc1ccc(C)c(Nc2nnc(-n3nc(C)cc3C)c3ccccc23)c1	-2.9%	4.4%	/	/	/	/
Cc1cc(NC(=O)c2ccccc2)ncc1NC(=O)c1cccs1	15.1µM*	11.2µM*	?	3.55µM*	3.98µM*	-2.8%
Cc1ccc(OCC(=O)NNC(=O)C(=O)N2CCCC2)c(C)c1	-5.8%	10.5%	-1.0%	-1.1%	2.4%	-1.6%
COc1ccccc1NC(=O)c1oc2ccc(C)cc2c1C	9.53µM*	?	?	?	?	?
COc1ccccc1N(Cc1ccccc1)S(=O)(=O)c1cccc(C(=O)O)c1	0.4%	5.01µM*	0.6%	0.6%	0.3%	1.1%
Cc1ccc(SCc2nc(-c3ccc(C(=O)Nc4cc(C)ccc4C)cc3)oc2C)cc1	-10.4%	/	/	/	/	/
Cc1c(F)cccc1NS(=O)(=O)c1cccs1	-18.2%	/	/	/	/	/
O=C(Nc1ccccc1)c1cnc2n(c1=O)CCS2	?	?	15.3%	25.1%	?	?
O=S1(=O)N=C(Nc2ccc(O)cc2)c2ccccc21	-3.1%	6.7%	-0.5%	0.8%	-2.9%	0.1%
COc1cccc(C(=O)Nc2ccc(N(C)C)cc2)c1OC	5.36µM*	11.2µM*	?	2.82µM*	1.41µM*	?
Cc1ccc(N=Cc2c(O)c3ccccc3oc2=O)cc1F	1.69µM*	/	-1.3%	-2.2%	13.9%	/
COc1ccc(-c2nc3cnc(N4CCNCC4)nc3n(CCc3ccccc3)c2=O)cc1	/	3.2%	/	/	/	/
Nc1nccnc1C(=O)N/N=C/c1ccco1	13.5µM*	/	14.0%	27.0%	?	14.0%
COc1cccc(NC(=O)CCc2c(C)nn(-c3ccc(N4CCOCC4)nn3)c2C)c1	?	/	5.3%	5.6%	15.4%	?
COc1ccc(-c2cc(N3C(=O)Nc4ccccc4N3O)n[nH]2)cc1	10.7µM*	?	-2.8%	-1.1%	8.8%	-2.8%
C(=N\Nc1nncc2ccccc12)/c1ccccn1	1.69µM*	/	0.366µM*	?	?	78.8%
CCc1cc2c(=O)c(-c3nc4ccccc4n3C)c(COCC(=O)O)oc2cc1O	0.9%	11.4%	-1.9%	1.8%	10.6%	7.6%
Cc1ccc(-c2cc(C(=O)O)c3sc(N4CCCCC4)nc3n2)cc1	23.9µM*	-9.2%	9.0%	-2.3%	0.7%	12.8%
COc1ccc(/C=N/NC(=O)c2cccnc2)cc1	?	/	5.9%	16.0%	14.9%	17.1%

High-throughput results: PubChem BioAssay, National Center for Advancing Translational Sciences (NCATS)
